# Source: PubChem BioAssay (NCI)
# This is part of a sample that, as a whole, favours compounds with a hit. Of some 83,000 tested, about 20% had one in any assay.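 Testing used 96-well plates and a 48-hour single-concentration exposure. Example: -40 means 40% of the starting cells died.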 Unmarked numbers belong to inactive results. Activity calls are given as the source filed them. Rule for the calls: active = growth percent below 10; inactive = the rest.
# System: MDA-MB-468 breast
# Assay: NCI-60 one-dose screen, 48 h (100 = growth as untreated, 0 = no growth, -100 = all killed)
# Conditions: 10 µM unless noted
row,Compound,growth
1,OC1CCCc2ccccc21 (stereo not given),97.4%
2,COc1cc(-c2nc(SCC(=O)Nc3ccc(C(C)=O)cc3)[nH]c(=O)c2C#N)cc(OC)c1OC,-12.8% (active)
3,COc1ccc(C(=O)C(Br)C(Br)C(=O)O)cc1 (stereo not given),93%
4,CCOC(=O)c1[nH]c(-c2ccc(Cl)cc2)cc1-c1cccnc1,-1.1% (active)
5,O=C(O)c1cccc2oc(-c3ccccc3O)nc12,35.2%
6,O=C(O)c1ccc2c(c1Cl)C(=O)c1ccccc1C2=O,88.9%
7,COc1ccc2c(c1)CCc1c-2n[nH]c1-c1[nH]nc2c1CCc1cc(OC)ccc1-2,-6.6% (active)
8,CNC(=O)c1cc(Oc2ccc3c(c2)sc2nc(-c4ccc(Cl)cc4)cn23)ccn1,77.3%
9,Cc1c(Cl)cc(Cl)c(N)c1Cl,111%
10,CCN1CC2=C(Nc3nc(SC)[nH]c(=O)c3C2c2cc(OC)c(OC)c(OC)c2)/C(=C/c2cc(OC)c(OC)c(OC)c2)C1 (stereo not given),95.8%
